{
  "source": "PubChem BioAssay AID652257",
  "about": "(The Scripps Research Institute Molecular Screening Center, 2013)",
  "note": "About 4,800 (1.3%) of roughly 370,000 compounds were called active. Many of the other results were omitted from the sample, so actives are more common in it than they were. Values without a mark were called inactive.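 How the source made its calls: active means inhibition above about 21% made by adding two undisclosed values (limit read from the data); inactive means the rest.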",
  "data": [
    {"molecular_target": "Protein arginine N-methyltransferase 1 (Homo sapiens) (UniProt Q99873)", "sequence (Q99873 whole entry, looked up)": "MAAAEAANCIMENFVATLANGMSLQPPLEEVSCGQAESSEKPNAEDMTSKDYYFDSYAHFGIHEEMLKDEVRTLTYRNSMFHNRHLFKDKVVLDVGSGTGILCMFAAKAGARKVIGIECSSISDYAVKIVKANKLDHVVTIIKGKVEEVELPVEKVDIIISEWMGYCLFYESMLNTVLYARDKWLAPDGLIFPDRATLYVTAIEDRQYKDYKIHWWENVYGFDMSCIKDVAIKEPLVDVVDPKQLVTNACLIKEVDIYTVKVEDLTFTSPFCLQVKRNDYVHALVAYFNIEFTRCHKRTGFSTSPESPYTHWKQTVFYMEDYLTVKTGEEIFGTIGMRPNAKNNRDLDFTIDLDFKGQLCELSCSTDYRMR", "experiment": "PRMT1 methyltransferase inhibitors, primary screen, biochemical, fluorescence polarization (AID 652257)", "settings": "recombinant PRMT1, activity-based probe fluorescence polarization; at 2.79 µM; stronger effect = higher value", "values": [
      {"smiles": "O=C(NCc1cccs1)C1CCCN(S(=O)(=O)c2ccc([N+](=O)[O-])cc2)C1", "note": "(stereo unspecified)", "inhibition": "0.46%"},
      {"smiles": "COc1ccccc1NC(=O)CCN1CCN(c2ccc(Cl)cc2)CC1", "inhibition": "1.94%"},
      {"smiles": "Cc1c(NS(=O)(=O)c2cccc(C(=O)Nc3ccc(SC(F)F)cc3)c2)c(=O)n(-c2ccccc2)n1C", "inhibition": "21.1% (active)"},
      {"smiles": "O=S(=O)(NC1CC1)c1ccc2c3c(cccc13)CC2", "inhibition": "-2.46%"},
      {"smiles": "O=S1(=O)c2ccc(Br)cc2OC[C@H](Cc2ccccc2)N1Cc1cn(Cc2ccccc2)nn1", "inhibition": "4.16%"},
      {"smiles": "CCOC(=O)c1ccccc1NC(=O)c1c(N)n(C)c(=O)[nH]c1=O", "inhibition": "1.71%"},
      {"smiles": "CCOc1ccc(-c2n[nH]c(=S)n2/N=C/c2cc3c(cc2[N+](=O)[O-])OCO3)cc1", "inhibition": "-0.65%"},
      {"smiles": "Cc1cccc(C(=O)Nc2c(-c3ccc(F)cc3)nc3ncccn23)c1", "inhibition": "1.66%"},
      {"smiles": "Cn1c(=O)[nH]c(=O)c2c1[nH]c(=S)n2Cc1ccccc1", "inhibition": "4.37%"},
      {"smiles": "O=C(Cn1nc(C(=O)O)c2ccccc2c1=O)Nc1ccc(F)cc1", "inhibition": "2.28%"},
      {"smiles": "CC1(c2ccccc2Cl)NC(=O)N(CC(=O)NC(=O)NCc2ccco2)C1=O", "note": "(stereo unspecified)", "inhibition": "5.3%"},
      {"smiles": "O=C(O)C(CCc1ccccn1)c1ccccc1", "note": "(stereo unspecified)", "inhibition": "0.25%"},
      {"smiles": "CCN(C(=O)CSc1nnc(-c2ccc(OC(F)F)cc2)n1N)C1CCS(=O)(=O)C1", "note": "(stereo unspecified)", "inhibition": "-3.24%"},
      {"smiles": "CC(=O)Nc1cccc(-c2cc(NC=O)c3ncc(-c4ccc(F)c(Cl)c4)n3c2)c1", "inhibition": "2.68%"},
      {"smiles": "CCOC(=O)[C@]12CCCC3=C1N(CCC3)C(=O)[C@@H](CC(=O)N1CCSCC1)C2", "inhibition": "-9.78%"},
      {"smiles": "C=CCSC1=C(C#N)C(c2cc(Br)c(O)c(OC)c2)CC(=O)N1", "note": "(stereo unspecified)", "inhibition": "23.6% (active)"},
      {"smiles": "N#C/C(=C/c1ccc(N2CCCCC2)o1)C(=O)NCCc1c[nH]c2ccccc12", "inhibition": "-51.4%"},
      {"smiles": "COc1ccc(C(=O)Nc2c(Cl)cc(Cl)cc2C(=O)N2CCC(C)CC2)cc1", "inhibition": "1.04%"},
      {"smiles": "O=C1CC(N2CCN(c3ccc(F)cc3)CC2)C(=O)N1c1ccccc1", "note": "(stereo unspecified)", "inhibition": "21.5% (active)"},
      {"smiles": "COc1cc2c(cc1OC)C(c1ccccc1Br)NC(=O)C2", "note": "(stereo unspecified)", "inhibition": "4.47%"},
      {"smiles": "O=S1(=O)c2ccc(Br)cc2OC[C@@H](Cc2ccccc2)N1Cc1cn(Cc2ccco2)nn1", "inhibition": "-6.43%"},
      {"smiles": "Cc1nc2sc(C(c3ccco3)N3CCC4(CC3)OCCO4)c(O)n2n1", "note": "(stereo unspecified)", "inhibition": "8.34%"},
      {"smiles": "CC(C)(C)c1nnc2sc(SCC(O)=C(C#N)c3nc4ccccc4[nH]3)nn2c1=O", "inhibition": "21.6% (active)"},
      {"smiles": "O=C(Oc1ccccc1C(=S)N1CCCCC1)c1cc([N+](=O)[O-])cc([N+](=O)[O-])c1", "inhibition": "41.9% (active)"},
      {"smiles": "CN(C)Cc1cn(-c2ccc(-c3noc4c3C(=O)N(CC(=O)N3CCOCC3)CC4)cc2)nn1", "inhibition": "3.49%"},
      {"smiles": "O=S(=O)(Nc1n[nH]c(C(F)(F)F)n1)c1ccccc1", "inhibition": "-0.91%"},
      {"smiles": "O=C(OCC(O)C(O)COC(=O)c1ccccc1)c1ccccc1", "note": "(stereo unspecified)", "inhibition": "1.36%"},
      {"smiles": "C=CCC(NCc1ccco1)c1ccc(OC)cc1", "note": "(stereo unspecified)", "inhibition": "-0.85%"},
      {"smiles": "CN1C[C@]2(C=C3CCCCC3n3c(=O)n(-c4ccccc4)c(=O)n32)N=C1NC(=O)c1ccccc1", "note": "(stereo partly specified)", "inhibition": "1.11%"},
      {"smiles": "OCCN1CCN(C(=S)c2ccc(-c3ccccc3)cc2)CC1", "inhibition": "32% (active)"},
      {"smiles": "O=C(O)C1CCN(S(=O)(=O)N2CCOCC2)CC1", "inhibition": "0.67%"},
      {"smiles": "Cc1cccc(C)c1NC(=O)C(c1cccc(F)c1)N1CCN(C)CC1", "note": "(stereo unspecified)", "inhibition": "-4.4%"},
      {"smiles": "CC(=O)O[C@@]1(C(C)=O)CCC2[C@H]3C=C(C)C4=CC(=O)CC[C@@]4(C)C3CC[C@]21C", "note": "(stereo partly specified)", "inhibition": "-2.39%"},
      {"smiles": "O=C(Nc1cccc(C(=O)NC2CC2)c1)c1ccc(F)c(S(=O)(=O)N2CCOCC2)c1", "inhibition": "1.48%"},
      {"smiles": "CCOc1ccccc1N1C(=O)CC(Sc2nccc(C)n2)C1=O", "note": "(stereo unspecified)", "inhibition": "14.4%"},
      {"smiles": "CCOC(=O)c1cc2n(c1N)-c1ccccc1C2=O", "inhibition": "29.4% (active)"},
      {"smiles": "O=S(=O)(c1ccccc1)N1CCC(c2nc3ccccc3o2)CC1", "inhibition": "-3.15%"},
      {"smiles": "COc1cc(C2CC(=O)N3CN(Cc4ccccc4)CSC3=C2C#N)ccc1OCc1ccccc1", "note": "(stereo unspecified)", "inhibition": "38.8% (active)"},
      {"smiles": "CC1CCN(C(=S)c2cccc(O)c2)CC1", "inhibition": "3%"},
      {"smiles": "COc1ccc(S(=O)(=O)N2CCCCC2)cc1NC(=O)COc1ccccc1", "inhibition": "2%"},
      {"smiles": "O=C(Nc1ccc(Br)cc1)OCCN1C(=O)CCC12CCC(c1ccccc1)CC2", "note": "(stereo unspecified)", "inhibition": "-1.94%"},
      {"smiles": "CCC(CO)Nc1cccc2c1S(=O)(=O)N(Cc1cn(Cc3ccccc3C(F)(F)F)nn1)Cc1ccccc1O2", "note": "(stereo unspecified)", "inhibition": "0.43%"},
      {"smiles": "O=C1OC(NC(=O)c2ccccc2)C(N2CCOCC2)=C1Cl", "note": "(stereo unspecified)", "inhibition": "0.25%"},
      {"smiles": "O=C(O)c1[nH]c2ccccc2c1C(c1cccc(O)c1)c1c(C(=O)O)[nH]c2ccccc12", "inhibition": "-1.91%"},
      {"smiles": "CCCNC(=O)C1(C)CCCN(C(=O)c2oc3ccccc3c2C)C1", "note": "(stereo unspecified)", "inhibition": "-2.54%"},
      {"smiles": "CSc1cccc(NC(=O)CN2C(=O)COc3ccc(S(=O)(=O)N4CCOCC4)cc32)c1", "inhibition": "-1.34%"},
      {"smiles": "O=C(Nc1ccc2cn[nH]c2c1)c1ccc(S(=O)(=O)N2CCOCC2)cc1", "inhibition": "3.18%"},
      {"smiles": "O=S1(=O)c2ccc(N3CCN(Cc4ccccc4F)CC3)cc2Oc2ccccc2CN1Cc1cn(Cc2ccc(Cl)cc2)nn1", "inhibition": "-3.79%"},
      {"smiles": "CC(C)CNC(=O)OCc1cn(Cc2ccc(F)cc2)nn1", "inhibition": "-6.07%"},
      {"smiles": "O=C(CN1CCC(NC(=O)NCc2ccccc2)CC1)Nc1ccc2c(c1)OCCO2", "inhibition": "2.96%"},
      {"smiles": "Clc1ccc(Nc2ccc3ccccc3n2)cc1", "inhibition": "-3.42%"},
      {"smiles": "CC(=O)N1CCOc2ccc(S(=O)(=O)N3CCC(C(=O)Nc4ccccc4F)CC3)cc21", "inhibition": "-0.05%"},
      {"smiles": "O=S1(=O)c2c(cccc2N2CC[C@H](O)C2)O[C@@H]2CCN1C2", "inhibition": "-1.77%"},
      {"smiles": "COc1cccc(/C=C2\\CC3(OC(C)=O)CCCN2C3)c1", "note": "(stereo unspecified)", "inhibition": "-1.33%"},
      {"smiles": "S=c1[nH]nc(-c2ccccc2)n1/N=C/c1c[nH]c2ccccc12", "inhibition": "25.5% (active)"},
      {"smiles": "CCc1ccccc1NC(=S)Nc1cc(OC)c(NC(=O)C(C)C)cc1OC", "inhibition": "22.1% (active)"},
      {"smiles": "CCOC(=O)c1ccn(S(=O)(=O)c2ccc(C)cc2)c1-c1ccccc1", "inhibition": "-3.46%"},
      {"smiles": "COC(=O)N1Cc2ccnnc2CC1c1ccccc1Br", "note": "(stereo unspecified)", "inhibition": "-1.59%"},
      {"smiles": "COCC(C)NC(=O)CSc1nc2nn(-c3ccccc3)c(=O)c-2c2n1CCCCC2", "note": "(stereo unspecified)", "inhibition": "5.41%"},
      {"smiles": "COc1ccc(CCN2C(=O)C3CC=C(C)CC3C2=O)cc1OC", "note": "(stereo unspecified)", "inhibition": "0.69%"},
      {"smiles": "Cc1ccccc1NC(=O)CSC(=O)c1ccccc1", "inhibition": "24.5% (active)"},
      {"smiles": "CC1CN(/C=C/C(=O)C(F)(F)F)CC(C)O1", "note": "(stereo unspecified)", "inhibition": "-0.81%"},
      {"smiles": "COC(=O)[C@]12C[C@H](CC(=O)NCc3ccccc3)C(=O)N(CCc3ccc(OC)c(OC)c3)C1=C[C@H](C(C)(C)C)O[C@@H]2C", "inhibition": "-1.11%"},
      {"smiles": "Cc1nc2ccc(S(=O)(=O)NCC(=O)O)cc2s1", "inhibition": "36.9% (active)"},
      {"smiles": "COc1ccc(CNS(=O)(=O)c2ccc(NC(=O)N3CCCCC3)cc2)cc1", "inhibition": "-0.17%"},
      {"smiles": "O=C(CN1CCN(S(=O)(=O)c2cc(Cl)ccc2Cl)CC1)c1ccc(O)c(O)c1", "inhibition": "18.9%"}
    ]}
  ]
}
